Sampled rows, rich in hits. Any-hit rate of the full collection: about 1.6%.
Myeloid diff MLP: induction of myeloid progenitor differentiation, primary screen, cell-based, flow cytometry, MLPCN library; ER-HoxA9 myeloid progenitors, lysozyme-GFP differentiation; calls only at 10 µM; 360,000 compounds, 1% hits;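 active = normalized GFP-positive differentiation at or above the plate's own cutoff, the solvent-only control mean plus 3 SD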;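 also: cells exposed to compound for four days before flow analysis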
Vif inh: HIV Vif self-association inhibitors, primary screen, imaging, HEK293T, single point. HEK293T cells, Vif self-association by quenched fluorescence, 24 h. AID 602346, 2012. 340,000 compounds, 0.35% hits. inhibition, % at 7.49 µM; in the data active = inhibition above about 50%, passing the limit was not always enough
Glyco luc inh: increase of ERlucT glycosylation luciferase signal, primary screen, N-linked glycosylation inhibitor project, D54 ERlucT cells, luminescence, set 2; reporter increase, % at 12.5 µM; D54 ERlucT glycosylation luciferase reporter, 24 h; percent of 100 nM tunicamycin response; 360,000 compounds, 0.23% hits;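 active = mean luciferase reporter signal, scaled so untreated is 0 and the glycosylation-blocking control 100, at or above a set limit in every replicate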;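 also: luciferase carries N-glycosylation sites so blocking glycosylation raises the light; 0% = median of neutral control wells and 100% = median of 100 nM tunicamycin wells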
ABCB6 inh 2: ABCB6 transporter inhibitors, primary screen, K562-ABCB6 cells, flow cytometry, MLPCN library | ATP-binding cassette sub-family B member 6 (Homo sapiens), Q9NP58 | K562-ABCB6 porphyrin accumulation, 1 h; hits give low values | fluorescence ratio to DMSO, % at 10 µM | 360,000 compounds, 0.19% hits | AID 602162, 2011;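 active = fluorescence ratio to DMSO below 75%, the collection mean minus 3 SD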;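 also: signal is porphyrin accumulated inside mitochondria; 100% equals median channel fluorescence of DMSO control wells; lower ratio means ABCB6 inhibition with less porphyrin fluorescence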
RAD54 inh: inhibitors of human RAD54 branch migration, primary screen, biochemical, fluorescence, single point | DNA repair and recombination protein RAD54-like (Homo sapiens), Q92698 | RAD54 Holliday junction branch migration, FAM/BHQ fluorescence | inhibition, % at 10.4 µM | 360,000 compounds, 0.14% hits;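 active = mean normalized replicate activity at least 40 and at least half of replicates scoring 40 or more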;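 also: 0% = median of neutral control wells and 100% = median of positive control wells; inhibitors cause a drop in the FAM fluorescence signal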
Target sequence (Q92698 whole entry, looked up): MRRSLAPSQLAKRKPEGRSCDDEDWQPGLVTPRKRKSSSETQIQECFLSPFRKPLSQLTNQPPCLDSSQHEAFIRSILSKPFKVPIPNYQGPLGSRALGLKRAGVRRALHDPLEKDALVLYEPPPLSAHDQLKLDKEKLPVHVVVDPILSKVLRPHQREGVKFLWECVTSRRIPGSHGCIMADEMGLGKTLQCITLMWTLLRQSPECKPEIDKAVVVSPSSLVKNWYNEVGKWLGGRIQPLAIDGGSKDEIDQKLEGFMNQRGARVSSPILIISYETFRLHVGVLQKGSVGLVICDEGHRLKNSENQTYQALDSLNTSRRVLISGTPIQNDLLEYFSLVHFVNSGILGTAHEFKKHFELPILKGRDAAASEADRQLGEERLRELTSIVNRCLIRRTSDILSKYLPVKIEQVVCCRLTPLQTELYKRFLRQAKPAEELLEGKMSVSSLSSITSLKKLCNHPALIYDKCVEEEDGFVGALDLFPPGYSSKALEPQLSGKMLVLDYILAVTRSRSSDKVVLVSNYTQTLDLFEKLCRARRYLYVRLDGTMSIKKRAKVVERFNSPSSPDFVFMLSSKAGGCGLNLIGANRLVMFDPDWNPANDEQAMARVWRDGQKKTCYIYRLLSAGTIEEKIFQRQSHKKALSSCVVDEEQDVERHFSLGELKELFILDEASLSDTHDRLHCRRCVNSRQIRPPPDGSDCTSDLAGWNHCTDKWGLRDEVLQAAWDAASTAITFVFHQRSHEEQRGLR
Myeloid diff CP1: inducers of myeloid progenitor differentiation, confirmation, cell-based, GFP/Mac1 flow cytometry, cherry pick 01; shares compounds with Myeloid diff MLP; ER-HoxA9 myeloid progenitors, GFP/Mac1 double-positive flow; calls only; 2,300 compounds, 2% hits;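 active = share of green or green-and-red cells above 9 and 9% in run 1 or 4 and 3% in run 2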
GFP autofluor: flagged as fluorescent in myeloid differentiation counter-screen; shares compounds with Myeloid diff MLP; ER-HoxA9 myeloid progenitors, no estrogen, GFP autofluorescence flow cytometry; vehicle wells 0%, positive control 100%; fluorescence response, % (test concentration not listed); 2,300 compounds, 7.4% hits; AID 651707;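 active = over 5% cells positive for green fluorescent reporter, or over 2% positive for both it and APC stain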;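 also: range taken on the double positive population between DMSO and positive control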
An asterisk follows results filed as active; i = inactive; . = no result given; + = active, no number.

SMILES | Myeloid diff MLP | Vif inh | Glyco luc inh | ABCB6 inh 2 | RAD54 inh | Myeloid diff CP1 | GFP autofluor
C[C@@H]1CN([C@H](C)CO)C(=O)c2cc(/C=C/c3ccccc3)cnc2O[C@H]1CN(C)C(=O)c1cnccn1 | . | . | . | . | -2 | . | .
CC(=O)OCCCCON1C(=O)c2ccccc2C1=O | . | -14 | 0 | 120 | -2 | i | 0
CC(C)CC#Cc1ccc2c(c1)O[C@H](CN(C)C(=O)c1cnccn1)[C@@H](C)CN([C@H](C)CO)S2(=O)=O | . | . | . | . | 2 | . | .
O=C(C[C@@H]1CC[C@H]2[C@@H](COC[C@@H](O)CN2S(=O)(=O)c2ccc(F)cc2)O1)NCC1CC1 | . | . | . | . | 4 | . | .
COc1ccc(C(=O)O)cc1S(=O)(=O)N1CCN(Cc2ccc3c(c2)OCO3)CC1 | i | -9 | 1 | 98 | 3 | i | 0
CN(C(=O)COC(=O)c1ccc[nH]c1=O)C1CCCCC1 | i | 10 | 2 | 102 | . | i | 1
CC(C)CN(C(=O)COC(=O)C12CC3CC(CC(C3)C1)C2)c1c(N)n(Cc2ccccc2)c(=O)[nH]c1=O | + | 2 | 6 | 98 | -12 | i | 9.5*
Nc1ccc2nn(-c3ccccc3)nc2c1 | i | 7 | 3 | 129 | 3 | i | 1
CNc1c(N)c(=O)oc2ccccc12 | i | 10 | -1 | 99 | 0 | . | .
Nc1ccc(N2CCN(c3ccc(F)cc3)CC2)cc1 | + | -3 | 0 | 103 | . | i | 0
Cc1c(C(c2cc(O)ccc2Cl)c2c(C)n(C)n(-c3ccccc3)c2=O)c(=O)n(-c2ccccc2)n1C | i | 2 | 1 | 97 | -1 | . | .
CC(=O)Nc1ccc(NC(=O)CSc2nccn2Cc2ccccc2)cc1 | + | 5 | -2 | 98 | 0 | i | 0
C=CCNC(=O)[C@H]1[C@@H]2C(=O)O[C@@H](c3ccccc3)[C@@H](c3ccccc3)N2[C@@H](c2ccc(OCCO)cc2)[C@]12C(=O)Nc1ccccc12 | . | . | . | . | -3 | . | .
CC(C)OC(=O)NCCOC(=O)Nc1cccc(Cl)c1 | i | . | 1 | 99 | 2 | . | .
Cn1c(=O)c2c(nc(SCC(=O)N3c4ccccc4CCc4ccccc43)n2C)n(C)c1=O | + | 0 | -3 | 92 | -7 | i | 0
CCOC1=C/C(=C/c2c(N)n3nc(-c4ccccc4)sc3nc2=O)C=CC1=O | + | 3 | -1 | 103 | . | i | 5.2*
COCC(=O)N(C)C[C@H]1Oc2ncc(C#C[C@H](C)O)cc2C(=O)N([C@@H](C)CO)C[C@H]1C | + | 13 | 3 | 102 | -6 | i | 0
CO[C@@H]1CN(C)C(=O)c2ccc(NC(=O)CC(F)(F)F)cc2OC[C@@H](C)N(S(=O)(=O)c2cn(C)cn2)C[C@@H]1C | . | . | . | . | 6 | . | .
CC1CC(C)(C)NC(=S)N1CCCC(=O)NCc1ccccc1 (stereo unspecified) | i | 12 | 1 | 100 | 15 | i | 0
COc1cc(C2N(c3ccccc3)CCN2c2ccccc2)ccc1OC(C)=O | i | -1 | 3 | 97 | -1 | . | .
COc1ccc(S(=O)(=O)Nc2ccc3c(c2)C(=O)N([C@@H](C)CO)C[C@H](C)[C@@H](CN(C)S(=O)(=O)c2c(C)noc2C)OCCCC[C@@H](C)O3)cc1 | . | . | . | . | -4 | . | .
COc1ccccc1-c1ccc2c(c1)O[C@@H](CN(C)C(=O)Nc1cccc(F)c1)[C@@H](C)CN([C@@H](C)CO)S2(=O)=O | . | . | . | . | 9 | . | .
CO[C@H]1CN(C)C(=O)c2ccc(NC(=O)Nc3cccc(F)c3)cc2OC[C@H](C)N(C(=O)Nc2c(C)noc2C)C[C@@H]1C | . | . | . | . | -4 | . | .

Screening data from PubChem BioAssay.
